Sampled rows, rich in hits. Any-hit rate of the full collection: about 12%.
USP28 block: inhibitors of human USP28 deubiquitinase; inhibition, % at 25 µM; AID 1645857; actives 3% (n = 47,000); purified USP28, Ub-rhodamine cleavage fluorescence, 30 min
USP30 inh: human USP30 deubiquitinase inhibition; purified USP30, Ub-rhodamine cleavage fluorescence; inhibition, % at 25 µM; actives 5.3% (n = 47,000)
OTUD3 block: inhibitors of human OTUD3 deubiquitinase; purified OTUD3, Ub-rhodamine fluorescence, 2 h; Q5T2D3; actives 0.7% (n = 47,000); inhibition, % at 25 µM
USP17 inh: human USP17-like deubiquitinase inhibition | inhibition, % at 50 µM | actives 6.5% (n = 47,000) | purified USP17, Ub-rhodamine cleavage fluorescence, 3 h | A8MUK1
* marks the source's active call; other numbers are inactive results; . = no result given. Rule as the data show it: active = inhibition above about 30%; inactive = the rest.

SMILES	USP28 block	USP30 inh	OTUD3 block	USP17 inh
Cc1noc(-c2cc3c(ccc4ccccc43)oc2=O)n1	13	-16	10	42*
COC(=O)c1cc2c(ccn2-c2ccc(F)cc2)n1C	4	-19	-4	-35
O=C1CCCC[C@]2(CN(Cc3ccc(Oc4ncccn4)cc3)C[C@H]2c2cccnc2)N1	-6	-17	-5	-1
Cn1c(CCN2CCN(c3ccc(F)cc3)CC2)nc2cc(NC(=O)c3ccc(Cl)cc3)ccc21	24	36*	-3	33*
Cc1cc(Nc2cnccn2)nc(C2CCCN(CC(N)=O)C2)n1 (stereo unspecified)	2	22	13	7
O=c1c2[nH]c3ccc(Cl)cc3c2ncn1CCCN1CCOCC1	-10	-21	-9	-5
COc1ccc(N2CC(C(=O)Nc3cccc(C)n3)CC2=O)c(OC)c1 (stereo unspecified)	0	0	-5	-2
COc1ccc(CCNC(=O)c2c(N)n(-c3cccc(F)c3)c3nc4ccccc4nc23)cc1	-26	-102	-59	38*
COc1cccc(CNC(=O)C2CCCN(c3nnc(N4CCCC4=O)s3)C2)c1OC (stereo unspecified)	-16	9	0	-7
c1ccc2c(c1)c(NCc1ccc3c(c1)OCO3)nn1cnnc21	9	-27	3	41*
CC(C)(C)c1ccc(C(=O)Nc2ccc(Oc3cccnc3)nc2)cc1	53*	13	8	0
O=C(Nc1ccc(-n2ccc(C(F)(F)F)n2)cc1)Nc1ccc2c(c1)CCO2	41*	32*	16	12
Cc1ccc(OCCNC(=O)c2nc(-n3cnnc3)ccc2Br)cc1C	-3	-110	-11	1
O=C1CN(C(=O)COC(=O)Cc2ccc(Cl)c(Cl)c2)c2ccccc2N1	6	-14	0	-1
Cc1ccc(-n2nc(C)c3c2NC(=O)CC3C(=O)c2ccc3c(c2)OCO3)cc1C (stereo unspecified)	-2	-2	-6	0
COc1ccc(CC(=O)N2CCc3c(nc[nH]c3=O)C2)c(Cl)c1	-14	-52	-12	-13
CC(C)c1ccc2c(c1)C(N1CCN(C)CC1)=Cc1cccnc1S2	-1	1	-10	1
COc1cccc(NC(=O)N2CCN(c3ncccc3C(F)(F)F)CC2)c1	42*	11	11	4
Cc1ccc(C(=O)NCc2ccc3c(c2)OCO3)cc1S(=O)(=O)N1CCCC1	0	-2	-15	-18
O=C(Nc1cc(S(=O)(=O)Nc2ccc(Cl)cc2)ccc1O)c1cc2c(s1)CCC2	5	20	8	14
O=C(NCc1cccnc1)C1CCN(S(=O)(=O)c2ccc3c(c2)CCCC3)CC1	11	34*	7	7
CC(=O)Nc1ccc(S(=O)(=O)N2CCC(C(=O)NCCc3ccc(Cl)cc3)CC2)cc1	22	34*	19	18
Cc1ccc(NC(=O)Cn2cnc3c(nnn3-c3ccc(Cl)cc3)c2=O)cc1	-11	-41	-7	-9
CC(C)CCCCCCCCCCC(=O)N(C)[C@H](CO)C(=O)N[C@H](C)C(=O)NCC(=O)N(C)C1C(=O)N[C@@H](C)C(=O)NC(C(=O)O)Cc2ccc(O)c(c2)-c2cc1ccc2O (stereo partly specified)	56*	33*	6	7
COc1ccc(CNC(=O)c2ccccc2N2C(=O)N3CCc4c([nH]c5ccc(OC)cc45)[C@@]3(C)C2=O)cc1	6	18	23	45*
SMILES	USP28 block	USP30 inh	OTUD3 block	USP17 inh
O=C(COC(=O)CCc1nc2ccccc2c(=O)[nH]1)Nc1ccc2c(c1)OCCO2	12	-48	-1	11
CCOC(=O)c1ccc(NC(=O)C[n+]2cc(-c3ccc(Cl)cc3)n3c2CCC3)cc1	35*	51*	24	9
O=C(NCc1ccc2c(c1)OCO2)c1nc(-c2ccccc2)n(-c2ccccc2)n1	6	55*	17	18
Cc1cc2cc(CNC(=O)NC3CCCCC3)ccc2n1C	-14	-84	-28	33*
Cc1ccc(CNC(=O)c2ccccc2OCc2ccc(Cl)cc2)cc1	17	24	12	11
CCc1nc(-c2cccc(NC(=O)C3CC(=O)N(c4ccccc4)C3)c2)no1 (stereo unspecified)	8	30	17	16
Cc1cc(Nc2ccc(Cl)cc2)n2nc(-c3ccco3)nc2n1	0	-163	-51	36*
COc1cccc(-c2cc(C(=O)Nc3ccccc3)[nH]n2)c1	22	35*	10	39*
Cc1cc(C)cc(-n2ccn3c(CCC(=O)Nc4ccc(F)cc4)nnc3c2=O)c1	16	49*	19	22
Cc1ccc(S(=O)(=O)N2CCCCCC2c2sccc2C)cc1 (stereo unspecified)	-2	-3	10	2
Cc1cc(N2CCCC2)n2nc(CN3CCN(C)CC3)nc2n1	-7	-4	-4	-4

Assay outcomes: PubChem BioAssay, Buhrlage Lab, Dana-Farber Cancer Institute and Novartis Institutes for BioMedical Research (Cambridge, Mass)
